The campaign covered roughly 1,500 compounds. About 430 (29%) were called active. How the calls were made is not given here. Only a sample is shown. Entries with a potency or affinity are not part of this list.
Assay: glucose-independent GLuc insulin release activation – cell-based, INS-1E, Gaussia luciferase, luminescence, cherry-pick, counter-screen for glucose-dependent insulin secretion activators, dose response (AID 977606);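 further: 0% = median of neutral control wells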
Conditions: INS-1E Gaussia luciferase insulin secretion, no glucose, 100% = twice neutral-control luminescence; series mostly up to 35 µM; activation: at the top concentration

Row | Compound | activation
1 | Nc1nc(SCc2nc3scc(-c4ccccc4)c3c(=O)[nH]2)n[nH]1 | -17.5% (inactive)
2 | CCCC(=O)Nc1ccc(N2CCN(S(C)(=O)=O)CC2)cc1 | 14.1% (inactive)
3 | O=C(O)CCCNC(=O)c1nn(Cc2ccccc2)c(=O)c2ccccc12 | 1.47% (inactive)
4 | C/C=C/c1ccc(OCCN2C(=O)NC(C)(C)C2=O)c(OC)c1 | -4.08% (inactive)
5 | COc1ccc(C2=Nn3c(nnc3-c3ccccc3F)SC2)cc1OCC1CC1 | -24.7% (inactive)
6 | CS(=O)(=O)N1CCN(c2ccccc2NC(=O)c2ccco2)CC1 | 21.4% (inactive)
7 | O=C(Nc1cccnc1Cl)C1=NN(c2ccccc2)C(=O)CC1 | -2.54% (inactive)
8 | CCc1onc(C)c1C(=O)Nc1ccc(N2CCOCC2)cc1 | 21.2% (inactive)
9 | O=C(Nc1nccs1)c1cc(N2CCOCC2)nc2ccccc12 | -9.4% (inactive)
10 | C[C@@H]1CN([C@H](C)CO)C(=O)c2cc(C3=CCCCC3)cnc2O[C@H]1CN(C)C(=O)CN1CCOCC1 | 33.7% (inactive)
11 | CCNc1nc(NCC)nc(N(C)/N=C/c2ccco2)n1 | 7.09% (inactive)
12 | COc1cc(NC(=O)c2c(-c3ccccc3Cl)noc2C)c2ncccc2c1 | -11.6% (inactive)
13 | CCc1ccc(N(C2C=CS(=O)(=O)C2)S(=O)(=O)c2ccccc2)cc1 (stereo not given) | 7.78% (inactive)
14 | COc1ccc(CC(=O)c2ccc(OC)c(OC)c2)cc1 | -6.86% (inactive)
15 | COc1ccc(CCNC(=O)Cc2ccc3c(c2)OCO3)cc1OC | -14.8% (inactive)
16 | COc1ccc(C(=O)NCC(=O)OCC(=O)NC2CCCCCC2)cc1OC | -8.94% (inactive)
17 | COC(=O)C1C(=O)NC(SC)=C(C#N)C1c1ccccc1 (stereo not given) | -94.9% (inactive)
18 | COc1cccc(CNC(=O)N[C@@H](CC(C)C)C(=O)O)c1 | 4.45% (inactive)
19 | COc1ccc(C2N(c3ccccc3)C(=O)C2(F)F)cc1OC (stereo not given) | 1.38% (inactive)
20 | COC(=O)C1=C(C)NC(=S)NC1c1cccc(OC)c1 (stereo not given) | 4.93% (inactive)
21 | Cc1cccc(C2N=C(N)Nc3nc4ccccc4n32)c1 (stereo not given) | 16.5% (inactive)
22 | CCOc1ccc(C(=O)NCC(=O)Nc2cc(C)ccn2)cc1OCC | -0.143% (inactive)
23 | CCCN(Cc1nnc(-c2ccccc2Cl)o1)C(=O)c1cc2ccccc2o1 | -3.92% (inactive)
24 | c1ccc2nc3c(nc2c1)c1ccccc1n3CCN1CCOCC1 | 5.65% (inactive)

Row | Compound | activation
25 | COc1ccc(CCN(C)C(=O)C(CCSC)NC(=O)c2ccco2)cc1OC (stereo not given) | 2.04% (inactive)
26 | CC(=O)Nc1ccc(S(=O)(=O)Nc2ccc3c(c2)n(C)c(=O)n3C)c(C)c1 | 3.77% (inactive)
27 | COc1nc(N2CCOCC2)nc(-n2cccc2)n1 | -0.551% (inactive)
28 | COc1ccc(S(=O)(=O)N(C)c2ccc(C(=O)NCC3CCCO3)cc2)cc1OC (stereo not given) | 6.43% (inactive)
29 | CCC(=O)Nc1cc2nn(-c3ccc(OC)cc3)nc2cc1C | -3.71% (inactive)
30 | Cc1ccnc(NC(=O)CNC(=O)c2ccco2)c1 | -10.1% (inactive)
31 | COc1ccc(-c2c(NC(=O)c3ccco3)oc3ccc(Cl)cc3c2=O)cc1 | -3.48% (inactive)
32 | COc1ccc(-c2nc(CCNC(=O)c3ccco3)cs2)cc1OC | -0.006% (inactive)
33 | Cc1ccc(C2(C)NC(=O)N(CC(=O)Nc3ccc(-c4nc5ccc(C)cc5s4)cc3)C2=O)cc1 (stereo not given) | -15.2% (inactive)
34 | CCOc1cc(NC(=O)c2ccco2)c(OCC)cc1NC(=O)c1cc(OC)c(OC)c(OC)c1 | -13.1% (inactive)
35 | COc1ccc(S(=O)(=O)N2CCCCC2)cc1NC(=O)C1CC1C (stereo not given) | 26.7% (inactive)
36 | CC(Oc1ccc2c3c(c(=O)oc2c1)CCCC3)C(=O)NCc1cccnc1 (stereo not given) | -13% (inactive)
37 | Cc1ccc(Nc2ncnc3sccc23)c(C)c1 | -5.06% (inactive)
38 | O=C(CN1C(=O)NC(Cc2c[nH]c3ccccc23)C1=O)NCCc1ccccc1 (stereo not given) | 0.275% (inactive)
39 | O=C(Nc1ccc(NC(=O)c2cccs2)cc1)c1ccc(Br)o1 | -6.3% (inactive)
40 | O=C(Nc1nnc(CCS(=O)(=O)c2ccc3ccccc3c2)s1)c1cccs1 | 1.61% (inactive)
41 | CS(=O)(=O)N1CCCCC1c1cc(C(=O)Nc2cccc(C#N)c2)no1 (stereo not given) | 3.77% (inactive)
42 | CN(c1ccc(F)cc1)S(=O)(=O)c1ccc(Cl)c(C(=O)NCC2CCCO2)c1 (stereo not given) | -1.9% (inactive)
43 | Cc1cc(C)nc(NC(=O)c2ccc(Cl)cc2Cl)n1 | -13.6% (inactive)
44 | COc1cc(Cl)c(C)cc1NC(=O)c1ccccc1NC(=O)CN1CCN(C(C)=O)CC1 | -5.13% (inactive)
45 | O=C(CNC(=O)c1ccco1)N/N=C/c1ccc(C(=O)O)cc1 | 13.5% (inactive)
46 | COc1cccc2cc(-c3cc(=O)oc4cc(C)c(O)cc34)oc12 | -14.2% (inactive)
47 | COCCN(CCOC)Cc1cc(=O)oc2cc(C)c(C)cc12 | 19.4% (inactive)
48 | Cc1c(OCC(=O)NCc2ccccn2)ccc2c3c(c(=O)oc12)CCCC3 | -14.3% [at 11 µM] (inactive)

Row | Compound | activation
49 | Cc1sc2ncn(CC(=O)NCc3ccccc3)c(=O)c2c1C | 3.79% (inactive)
50 | O=C1NC(=O)C2(CCCCC2C2CCCCC2)N1 (stereo not given) | -0.57% (inactive)
51 | COc1ccccc1CNC(=O)CCS(=O)(=O)Cc1ccc(C)cc1 | 7.48% (inactive)
52 | Cc1cc(C)c(CSc2nnnn2-c2ccc(C(=O)O)cc2)c(C)c1 | -5.78% (inactive)
53 | CC(C)c1cc(C(C)C)n2nc(N)nc2n1 | -3.96% (inactive)
54 | CN1CCSc2ccc(C(=O)Nc3cccc(F)c3)cc21 | -8.84% (inactive)
55 | CC(=O)c1ccc(OCC(=O)N(C2CCCCC2)C2CCS(=O)(=O)C2)cc1 (stereo not given) | 4.75% (inactive)
56 | Cc1ccc(C(=O)N2CCN3C(=O)c4ccccc4C23c2ccccc2)cc1 (stereo not given) | 1.92% (inactive)
57 | COc1cc2cnc(-c3cccnc3)cc2cc1OC | -6.43% (inactive)
58 | Cc1ccc(S(=O)(=O)NCc2csc(-c3cccs3)n2)cc1 | 13.5% (inactive)
59 | COc1cc2[nH]c(-c3ccc(C)cc3)cc(=O)c2cc1OC | -15.4% (inactive)
60 | O=C(Cn1[nH]c(=O)c2ccccc2c1=O)OCC(=O)c1ccc(F)cc1 | -5.33% (inactive)
61 | C=CCN(CC=C)S(=O)(=O)c1ccc(C(=O)Nc2sc3c(c2C(N)=O)CCCCC3)cc1 | 23.2% (inactive)
62 | CCN(Cc1ccccc1)S(=O)(=O)c1ccccc1Br | -6.72% (inactive)
63 | CCOCCCNC(=O)c1oc2ccc3c(c2c1C)C(O)CC(C)(C)O3 (stereo not given) | 0.062% (inactive)
64 | NC(=O)c1ncn([C@@H]2O[C@H](C(=O)N[C@H](Cc3ccccc3)C(=O)O)[C@@H](O)[C@H]2O)n1 | -1.16% (inactive)
65 | CCc1nc2c(OCc3ccccc3C(=O)OC)cccn2c1N(C)C(=O)c1ccncc1 | -2.47% (inactive)
66 | Cc1cccc(C)c1NC(=O)C1c2ccccc2Oc2ccccc21 | 26.8% (inactive)
67 | O=c1[nH]c2cc(Cl)ccc2n(CCNc2ncc(C(F)(F)F)cc2Cl)c1=O | 7.49% (inactive)
68 | Nn1c(C2CCCCC2)nc2ccccc2c1=O | -1.68% (inactive)
69 | O=C(c1cc(-c2ccccc2)nc2ccccc12)N1CCCC1 | -4.1% (inactive)
70 | CNC(=O)c1cc(C(=O)c2ccccc2Br)c[nH]1 | -15.6% (inactive)
